Source: PubChem BioAssay
Pf Dd2 growth – inhibitors of Plasmodium falciparum Dd2 growth; actives 4.3% (n = 120,000); Potency, µM (doses to about 28.9 µM), for inactives: at the highest dose activity, negative = inhibition, usual class: inhibitors; AID 1347417; P. falciparum Dd2 growth, SYBR Green, 72 h; active = well fitted inhibition curve with a large enough effect;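 note: plate controls were DMSO vehicle for no effect and reference drug for full effect; nearly all actives have a fitted effect of over 65% in size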
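Infected erythrocytes (Dd2, 0.3% parasitemia, 2.5% hematocrit final) are added to compound in RPMI-1640/Albumax II medium, grown 72 h at 37C in low oxygen, then lysed with saponin/Triton-X containing SYBR Green and read by fluorescence.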
Numbers without * were called inactive; [ ] = dose if it differs, or a comment. The sample as a whole holds a higher share of hits than the screen did. Potency is the fitted concentration of half-maximal effect.

For Cc1cc(C)c2c(=O)cc(C(=O)Nc3sc4c(c3C(=O)NCc3ccco3)CCCC4)oc2c1 the results were Pf Dd2 growth -3%.
O=C(NCc1ccc(F)cc1)c1cc(C2CC2)nc2onc(C3CCCNC3)c12 (centres undefined) was read as Pf Dd2 growth 8.9µM*.
CC(C)CCN1CCC(N2CCN(C(=O)c3ccc(C(F)(F)F)cc3)CC2)C1=O (centres undefined) was read as Pf Dd2 growth -22%.
O=C(C1CCC1)N1CCC2(CC1)CC(N(Cc1ccc(F)cc1)C1CC1)CCO2 (centres undefined) was read as Pf Dd2 growth inactive.
O=C(COc1ccccc1)Nc1ccc2nc(SCC(=O)N3CCOCC3)sc2c1 was read as Pf Dd2 growth inactive.
`Cc1cc(C)cc(NC(=O)N2CCCC(Cn3cnc4cccnc43)C2)c1` (centres undefined) gave Pf Dd2 growth -11%.
COc1ccc(N2CCN(C3CCCN(Cc4cc(=O)[nH]c(=O)[nH]4)C3)CC2)cc1 (centres undefined) was read as Pf Dd2 growth -1%.
Screening CC1CCC(NC(=O)c2ccc3c(c2)N(Cc2ccccc2F)C(=O)c2ccccc2S3(=O)=O)CC1 (centres undefined) returned Pf Dd2 growth -14%.
For CN1CCN(c2cc(N3CCCC(CO)(CC4CC4)C3)nc(N)n2)CC1 (centres undefined) the results were Pf Dd2 growth -3%.
COc1cccc(N2CCN(C(=O)CN3CCSc4ccc(S(=O)(=O)N(C)C)cc43)CC2)c1 was read as Pf Dd2 growth 11µM*.
For CC1CCc2c(sc(NC(=O)C3c4ccccc4Oc4ccccc43)c2C(=O)OC(C)C)C1 (centres undefined) the results were Pf Dd2 growth 0%.
`O=C(NCc1ccccn1)c1nc(-c2cccnc2)c2ccccn12` gave Pf Dd2 growth -14%[44.1 µM].
Cc1ccc(CN2CCC(CNC(=O)c3cc4ccc5cccnc5c4[nH]3)CC2)cc1 was read as Pf Dd2 growth 3.5µM*.
O=C(Nc1ccc(Cl)c(-c2nc3ccccc3o2)c1)c1ccc(-c2cccc([N+](=O)[O-])c2)o1 was read as Pf Dd2 growth -12%.
For COc1ccc(CC(=O)Nc2sc3c(c2C(=O)Nc2ccccc2)CCCCC3)cc1 the results were Pf Dd2 growth 0%.
Cc1ccc(C)c(CN2C(=O)C(=O)c3ccccc32)c1 was read as Pf Dd2 growth -23%.
Screening CCCc1nnc([C@H]2CCN(C(=O)COC)C2)o1 returned Pf Dd2 growth 4%[44.1 µM].
For Cc1ccc(NC(=O)C2N(C(C)C)C(=O)C23CCCCC3)cc1 (centres undefined) the results were Pf Dd2 growth -15%.
For Cc1ccc(C)c(CN2C(=O)c3ccccc3Sc3ccc(C(=O)NCCCOC(C)C)cc32)c1 the results were Pf Dd2 growth -16%.
For CCN(CC)c1cc(CCC(=O)N2CCC(COC)CC2)ccn1 the results were Pf Dd2 growth 1%.
`CC(C)C[C@@H]1N[C@H](C(=O)NC2CCCC2)Cc2c[nH]c3cccc1c23` gave Pf Dd2 growth 13µM*.
Screening CCN(CC)c1ccc(C(=O)N2CCC(n3cc(-c4nc(C)no4)nn3)CC2)cc1 returned Pf Dd2 growth -15%.
Screening CN(C)C(=O)N1CCC2(CC1)CN(C(=O)c1cccc3[nH]ccc13)Cc1ccccc1O2 returned Pf Dd2 growth -28%.
For CC1(CNC(=O)c2ccoc2)CCOCC1 the results were Pf Dd2 growth 18%.
Screening CN(c1ccccc1)c1ccc2nnc(-c3cc(C(=O)NCc4ccncc4)ccn3)n2n1 returned Pf Dd2 growth -5%[44.1 µM].
C=CCc1cc(-c2c(-c3ccccc3)ncn2CCOCCO)cc(OC)c1O was read as Pf Dd2 growth 6.3µM*.
CC(C)CCN1CCCC2(CNc3ccccc3[S+](=O)([O-])N2)C1 (centres undefined) was read as Pf Dd2 growth 13µM*.
Screening O=C1Nc2ccccc2C2(CCN(C(=O)c3ccccc3)C2)O1 (centres undefined) returned Pf Dd2 growth -5%[44.1 µM].
CN(Cc1cccnc1)Cc1nc(C2(O)CCN(Cc3ccccc3F)CC2)cs1 was read as Pf Dd2 growth inactive.
`Cc1ccc(CC(=O)N(Cc2nc(-c3ccc(C)cc3)no2)C(C)C)cc1` gave Pf Dd2 growth -22%.
`COc1ccc(C2(C(=O)NCCc3ncc(C)n3C3CC3)CC2)cc1` gave Pf Dd2 growth 2.5µM*.
Screening O=C(C1CCOCC1)N1CCC2(CC1)CC(N(Cc1ccc(F)cc1)C1CC1)CCO2 (centres undefined) returned Pf Dd2 growth 0%.
For N#Cc1cccc(CN2CC[C@H]3C(=O)NCCCCCCN(Cc4ccncc4)[C@@H]3C2)c1 the results were Pf Dd2 growth 13µM*.
Screening C=CCOc1cccc(-c2nnc(CCC(=O)NC(C)CC)c(=O)[nH]2)c1 (centres undefined) returned Pf Dd2 growth inactive.
FC(F)(F)C1CN(c2ccc3cc(Cl)ccc3n2)CCO1 (centres undefined) was read as Pf Dd2 growth -21%.
Screening CN(C)CCCC(=O)NC[C@@H]1CC[C@H]2C[C@@H]1C2(C)C returned Pf Dd2 growth 10µM*.
For CNC(=O)CCn1ncc2cc(OCc3ccccc3-c3cccc(OC)c3)ccc21 the results were Pf Dd2 growth -4%[44.1 µM].
Cc1ccc(-c2ccc3nnc(CNC(=O)c4cccnc4)n3n2)cc1 was read as Pf Dd2 growth -16%.
Screening CC(C)C[C@@H]1N[C@H](C(=O)NC2CCCC2)Cc2cn(CC3CC3)c3cccc1c23 returned Pf Dd2 growth -16%[44.1 µM].
For O=C(c1ccc(=O)[nH]n1)N1C[C@H]2OC(=O)N(CCCN3CCOCC3)[C@H]2C1 the results were Pf Dd2 growth -11%.
For COc1ccc(-c2noc(-c3nc(Cc4ccccc4)no3)n2)cc1OC the results were Pf Dd2 growth inactive.
`CCOc1ccc(C(=O)Nc2ccc3nc(SCCOc4ccccc4)sc3c2)cc1` gave Pf Dd2 growth -14%.
O=C(O)CCc1ccnc(N2CCCC2)c1 was read as Pf Dd2 growth 7%.
CCOC(=O)C1=C(CN2CCN(C)CC2)NC(=O)NC1c1ccc(F)cc1 (centres undefined) was read as Pf Dd2 growth 49%.
`COc1ccc(NC(=O)c2nc(C(O)c3ccccc3)oc2C)cn1` (centres undefined) gave Pf Dd2 growth inactive.
COc1cc(NC(=O)N[C@H]2CO[C@H]3[C@@H]2OC[C@H]3OC(=O)Nc2cccc(C(C)=O)c2)cc(OC)c1 was read as Pf Dd2 growth -24%.
CCOc1cc(=O)n2c(c1C(=O)Nc1cccc(C)c1)CCCC2 was read as Pf Dd2 growth 22%.
C=CCNC(=O)N[C@H]1C[C@@H](C(=O)N[C@@H](Cc2ccc(OC)cc2)C(N)=O)N(C(=O)CC(C)(C)C)C1 was read as Pf Dd2 growth -2%.
Screening CNC(=O)[C@H]1C[C@H](Oc2cccnc2)CN1S(=O)(=O)c1ccc(OC)cc1 returned Pf Dd2 growth -9%.
Screening COc1cccc(-c2cc(C3CCN(C(=O)Nc4ccccc4F)CC3)[nH]n2)c1 returned Pf Dd2 growth -4%.
Screening Cn1ccnc1CNC(=O)C[C@@H]1C[C@H]2O[C@H](CNC3CCC3)[C@@H](O)[C@H]2O1 returned Pf Dd2 growth 23%[44.1 µM].
